Measurements reported in PubChem BioAssay (Tox21).
Where “and” joins values, the source holds several entries; their conditions need not be identical. Equal entries are not always repeated. Records with an inconclusive call do not appear. Calls of active or inactive are those of the source. Unless noted, calls follow the shape of the dose curve; as a rule, active = well fitted curve in the direction sought with a large enough effect in the repeat runs; inconclusive = weak or mixed curves; inactive = no such curve, though single readings can be large; an effect the other way counts as inactive or inconclusive.

Experiments:
[1] = qHTS assay to identify small molecule antagonists of the estrogen related receptor (ERR) signaling pathway from Tox21 library - cell viability counter screen (AID 1224834); also: nearly all actives have a fitted effect of over 30% in size; also: potency is read from the fitted curve at half-maximal effect
In short: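 Seeded ERR cells were rested 6 h at 37 C/5% CO2 before compounds, positive and negative controls or DMSO were added. Incubation continued for 17.5 h, and viability was then quantified by CellTiter-Fluor fluorescence.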

[2] = target: Luciferin 4-monooxygenase (Photinus pyralis) (UniProt P08659); test: qHTS assay to identify small molecule inhibitors of firefly luciferase (AID 1224835); also: series mostly up to about 120 µM; nearly all actives have a fitted effect of over 25% in size
Luciferin 4-monooxygenase (Photinus pyralis), sequence (P08659 whole entry, looked up): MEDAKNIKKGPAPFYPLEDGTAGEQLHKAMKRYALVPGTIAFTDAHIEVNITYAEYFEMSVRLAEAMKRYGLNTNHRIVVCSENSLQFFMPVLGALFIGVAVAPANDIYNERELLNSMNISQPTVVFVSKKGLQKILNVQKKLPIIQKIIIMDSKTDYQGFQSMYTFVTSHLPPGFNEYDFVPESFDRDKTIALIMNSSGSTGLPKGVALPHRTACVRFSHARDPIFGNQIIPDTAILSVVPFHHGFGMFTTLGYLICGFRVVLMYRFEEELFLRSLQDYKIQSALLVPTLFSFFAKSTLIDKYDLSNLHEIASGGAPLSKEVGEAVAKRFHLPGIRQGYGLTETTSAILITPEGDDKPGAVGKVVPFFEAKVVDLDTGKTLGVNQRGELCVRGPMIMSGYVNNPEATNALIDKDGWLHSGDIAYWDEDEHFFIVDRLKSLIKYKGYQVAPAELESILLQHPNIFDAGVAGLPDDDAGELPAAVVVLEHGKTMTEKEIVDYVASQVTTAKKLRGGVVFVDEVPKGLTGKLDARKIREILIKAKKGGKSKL
In short: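 Quantitative HTS format; KM concentrations of both substrates. Purified P. pyralis FLuc activity quantified from luminescence images.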

[3] = qHTS assay to identify small molecule agonists of the constitutive androstane receptor (CAR) signaling pathway - cell viability counter screen (AID 1224836); also: nearly all actives have a fitted effect of over 45% in size; also: potency is read from the fitted curve at half-maximal effect
In short: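 HepG2-CYP2B6-hCAR, 2500 cells/well, 4 h pre-incubation; cpd 15 conc + PK11195 0.75 uM final; 23 h, 37 C/5% CO2; CellTiter-Fluor, fluorescence.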

[4] = qHTS assay to identify small molecule antagonists of the constitutive androstane receptor (CAR) signaling pathway - cell viability counter screen (AID 1224837); also: nearly all actives have a fitted effect of over 45% in size; also: potency is read from the fitted curve at half-maximal effect
In short: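 To flag cytotoxic false antagonists, HepG2 hCAR/CYP2B6-2.2kb cells were treated 23 hr with 15-concentration compound series and 50 nM CITCO at 37 C/5% CO2; CellTiter-Fluor fluorescence was the measured end point.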

[5] = qHTS assay to identify small molecule antagonists of the estrogen related receptor signaling pathway with the pleiotropic PPARgamma coactivator (PGC) from Tox21 10K library - cell viability counter screen (AID 1224840; active = well fitted cell-killing curve with a large enough effect in the repeat runs, not every such curve was filed as active; also: nearly all actives have a fitted effect of over 40% in size; also: potency is read from the fitted curve at half-maximal effect)
In short: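 Seeded PGC/ERR cells (2,000/well, 6 h, 37 C/5% CO2) get compound by pin tool; 17.5 h incubation at 37 C; CellTiter-Fluor added, 30 min, fluorescence measured.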

[6] = target: Thyrotropin receptor (Homo sapiens) (UniProt P16473); test: qHTS assay to identify small molecule agonists of the thyroid stimulating hormone receptor (TSHR) signaling pathway (AID 1224843; calls by dose curve; also: nearly all actives have a fitted effect of over 45% in size; also: potency is read from the fitted curve at half-maximal effect)
Thyrotropin receptor (Homo sapiens), sequence (P16473 whole entry, looked up): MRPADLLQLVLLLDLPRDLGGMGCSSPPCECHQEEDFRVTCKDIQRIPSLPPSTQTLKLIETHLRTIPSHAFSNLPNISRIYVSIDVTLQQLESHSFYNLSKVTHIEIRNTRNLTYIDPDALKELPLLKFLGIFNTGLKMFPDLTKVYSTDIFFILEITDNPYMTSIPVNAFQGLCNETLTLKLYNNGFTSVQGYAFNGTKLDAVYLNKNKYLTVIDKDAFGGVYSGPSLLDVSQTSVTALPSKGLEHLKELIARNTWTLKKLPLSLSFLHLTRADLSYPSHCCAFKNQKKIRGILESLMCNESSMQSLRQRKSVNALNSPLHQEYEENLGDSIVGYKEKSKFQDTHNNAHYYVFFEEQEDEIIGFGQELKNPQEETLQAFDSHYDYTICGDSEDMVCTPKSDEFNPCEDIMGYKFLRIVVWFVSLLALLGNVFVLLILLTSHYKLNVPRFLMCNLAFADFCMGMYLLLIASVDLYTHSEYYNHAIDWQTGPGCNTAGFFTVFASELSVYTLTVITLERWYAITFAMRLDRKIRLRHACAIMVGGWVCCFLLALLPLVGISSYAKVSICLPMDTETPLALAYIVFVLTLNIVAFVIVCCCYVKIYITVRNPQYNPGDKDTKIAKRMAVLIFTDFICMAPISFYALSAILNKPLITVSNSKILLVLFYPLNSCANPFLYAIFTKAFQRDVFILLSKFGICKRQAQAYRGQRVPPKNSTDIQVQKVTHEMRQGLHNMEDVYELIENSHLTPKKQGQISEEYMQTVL
In short: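 Using 15 concentrations per compound in triplicate, cAMP production was monitored in TSHR-HEK293 cells after 30 min compound incubation at RT; HTRF reagents followed, with fluorescence intensity recorded after 1 h.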

[7] = target: Nuclear receptor subfamily 1 group I member 3 (Homo sapiens) (UniProt Q14994); test: qHTS assay to identify small molecule agonists of the constitutive androstane receptor (CAR) signaling pathway (AID 1224839);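 also: HepG2 cells stably carrying human CAR and a CYP2B6 luciferase reporter; series mostly up to about 92 µM; nearly all actives have a fitted effect of over 15% in size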
Nuclear receptor subfamily 1 group I member 3 (Homo sapiens), sequence (Q14994 whole entry, looked up): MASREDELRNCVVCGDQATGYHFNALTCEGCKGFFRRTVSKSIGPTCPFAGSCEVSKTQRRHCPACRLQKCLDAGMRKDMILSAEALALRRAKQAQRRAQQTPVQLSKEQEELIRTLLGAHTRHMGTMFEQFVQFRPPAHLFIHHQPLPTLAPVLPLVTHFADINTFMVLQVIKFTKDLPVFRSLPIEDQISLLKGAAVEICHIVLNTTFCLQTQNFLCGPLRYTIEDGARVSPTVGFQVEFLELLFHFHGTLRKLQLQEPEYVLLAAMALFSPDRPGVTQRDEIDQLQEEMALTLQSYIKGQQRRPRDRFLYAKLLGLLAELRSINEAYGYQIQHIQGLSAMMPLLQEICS
In short: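 HepG2-CYP2B6-hCAR cells, 2500/well, 4 h pre-incubation; compounds 15 conc.; PK11195 0.75 uM final; 24 h, 37 C/5% CO2; ONE-Glo luciferase read.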

[8] = qHTS assay to identify small molecule antagonists of the estrogen related receptor signaling pathway with the pleiotropic PPARgamma coactivator (PGC) from Tox21 10K library (AID 1224841; call rule not given here; also: series mostly up to about 92 µM; actives are mostly falling curves and most rising ones were filed inactive; nearly all actives have a fitted effect of over 50% in size)
In short: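 Test chemicals dissolved in DMSO were applied to pre-incubated (6 h) PGC/ERR cells at 2,000 cells/well for an 18 h, 37 C treatment; reporter luminescence was then read using One-Glo.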

[9] = qHTS assay to identify small molecule agonists of the estrogen related receptor signaling pathway with the pleiotropic PPARgamma coactivator (PGC) from Tox21 10K library (AID 1224842); also: nearly all actives have a fitted effect of over 15% in size
In short: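 PGC/ERR reporter cells (NTP line) were seeded 2,000 per well, rested 6 h at 37 C/5% CO2, then pin-dosed with compounds in DMSO for 18 h at 37 C; luciferase read by One-Glo luminescence after 30 min at room temperature.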

[10] = target: Nuclear receptor subfamily 1 group I member 3 (Homo sapiens) (UniProt Q14994); test: qHTS assay to identify small molecule antagonists of the constitutive androstane receptor (CAR) signaling pathway (AID 1224838);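 also: HepG2 cells stably expressing hCAR with CYP2B6 luciferase reporter stimulated by CITCO; nearly all actives have a fitted effect of over 40% in size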
In short: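 Human hepatoma HepG2 cells expressing hCAR and a CYP2B6 promoter (2.2 kb) luciferase construct; compound titration (15 points) with 50 nM CITCO final, 24 h at 37 C/5% CO2; luminescence via ONE-Glo after 30 min at room temperature.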

Measured: Potency

C[N+]1(C)[C@@H]2CC[C@H]1CC(OC(=O)C(CO)c1ccccc1)C2 (some centres not stated)
inactive: [1] | [2] | [3] | [4] | [5] | [6]

COCCC#N
inactive: [1] | [2] | [3] | [4] | [5] | [6]

CCC(OC(C)=O)C(CC(C)NC)(c1ccccc1)c1ccccc1 (configuration not stated)
active: [1] 69.2 µM | [3] 69.2 µM | [4] 69.2 µM | [5] 69.2 µM
not listed: [10]
inactive: all other assays above

Clc1cc(Cl)c(-c2cc(Cl)c(Cl)cc2Cl)cc1Cl
inactive: [1] | [2] | [3] | [4] | [5]

[O]=[Cr](=[O])([OH])[O][Cr](=[O])(=[O])[OH]
inactive: [2] | [6]
active: [1] 13.8 µM and 24.3 µM | [3] 15.5 µM and 15.3 µM | [4] 11 µM and 9.67 µM | [5] 3.85 µM

CNC(=O)O/N=C(\C)C(C)S(C)(=O)=O (configuration not stated)
not listed: [7] | [10]
inactive: all other assays above

CCn1cc[n+](C)c1 (tested in a mixture with another compound)
inactive: [1] | [2] | [3] | [4] | [5]

O=C(O)CCCCCCNC1c2ccccc2CCc2ccccc21
inactive: [1] | [2] | [3] | [4] | [5] | [6]

N#CSCc1ccccc1
inactive: [1] | [2] | [3] | [4] | [7] | [6]

Oc1cc(Cl)cc(Cl)c1
inactive: [1] | [2] | [3] | [4] | [5] | [9]

CC(=O)C(Cl)C(=O)N(C)C (configuration not stated)
not listed: [8] | [9] | [10]
inactive: all other assays above

CCCCN(CCCC)C(=S)S
not listed: [6] | [7] | [10]
inactive: all other assays above

C#CC1(O)CCCCC1
not listed: [7] | [10]
inactive: all other assays above

[O-][Cl+3]([O-])([O-])O
inactive: [1] | [2] | [3] | [4] | [5]

Cc1cccc(Cc2cnc[nH]2)c1C
not listed: [8] | [9] | [10]
inactive: all other assays above

O=C(Nc1ccc(F)cc1F)c1cccnc1Oc1cccc(C(F)(F)F)c1
active: [6] 37.8 µM
not listed: [7] | [9] | [10]
inactive: all other assays above

BrCCCBr
not listed: [8] | [9] | [10]
inactive: all other assays above

ClC1(Cl)C2(Cl)C3(Cl)C4(Cl)C(Cl)(Cl)C5(Cl)C3(Cl)C1(Cl)C5(Cl)C24Cl (configuration not stated)
not listed: [7] | [10]
inactive: all other assays above

CCCN
inactive: [1] | [2] | [3] | [4] | [5] | [6]

CC(C)=CC1C(C(=O)OC(C#N)c2cccc(Oc3ccccc3)c2)C1(C)C (configuration not stated)
not listed: [6] | [7] | [10]
inactive: all other assays above

O=[N+]([O-])c1ccc(Cl)c(Cl)c1Cl
not listed: [10]
inactive: all other assays above

CC1CN1 (configuration not stated)
not listed: [8] | [9] | [10]
inactive: all other assays above

CC[N+]1(CC)CCC(OC(=O)C(O)(c2ccccc2)c2ccccc2)C1 (configuration not stated)
inactive: [1] | [2] | [4] | [10] | [7] | [6]

N#Cc1ccc(N(CC(N)=O)CC(F)(F)F)cc1C(F)(F)F
inactive: [1] | [2] | [3] | [4] | [5] | [6]

O=C(Cl)c1ccccc1F
not listed: [4] | [8] | [9]
inactive: all other assays above
